DT40 TDP1 CPT = DT40-hTDP1 cell growth loss with CPT | chicken DT40 Tdp1-/-;hTDP1 cells + 20 nM CPT, ATP luminescence, 48 h | Potency, µM (top dose mostly 46.2 µM), for the others: at the top dose activity change, negative = growth inhibition, hits mostly inhibitors | hit rate 12% among 420,000 | AID 686979; also: potency is read from the fitted curve at half-maximal effect; nearly all actives have a fitted effect of over 55% in size
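Chicken DT40 Tdp1-/- cells complemented with human TDP1, 400 cells/well, exposed to compounds plus 20 nM camptothecin for at least 48 h at 37 C; viability read as ATP content by CellTiter-Glo luminescence.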
IL-1B inflam inh = inhibitors of inflammasome signaling (IL-1 beta secretion); THP-1 LPS/ATP IL-1B secretion, AlphaLISA, 16 h; stronger effect = lower value; activity change, % at 57.5 µM; hit rate 4.7% among 360,000; AID 743279; in the data active = activity change below about -50%; inconclusive = mostly about -30% to -49%
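Secreted IL-1B measured by AlphaLISA bead assay after 16 h compound exposure of THP-1 cells; compounds (final up to 57.5 uM) added 1 h before LPS (250 ng/mL) and ATP (1.25 mM) stimulation; lower signal means less secretion.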
HT1080 IDH1KD tx = toxicity to HT-1080 IDH1 knockdown cells (counter line). hit rate 2% among 360,000. Potency, µM (top dose mostly 46.1 µM), for inactives: at the top dose activity, negative = toxicity, most hits filed as cytotoxic. HT-1080 IDH1 knockdown viability, ATP luminescence, 48 h;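 also: potency is read from the fitted curve at half-maximal effect; 0% = DMSO wells and -100% = cell-free medium wells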
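CellTiter-Glo luminescence after 48 h compound exposure at 37 degrees C of IDH1-knockdown HT-1080 cells in 5% FBS RPMI. %Activity scaled between DMSO wells and cell-free media wells, with curves fitted and assigned curve classes.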
DT40 TDP1 no CPT = qHTS for Inhibitors of human tyrosyl-DNA phosphodiesterase 1 (TDP1): qHTS in cells in absence of CPT; DT40 Tdp1-/- hTDP1 cells, no CPT, ATP luminescence, 48 h; Potency, µM (doses to about 46.2 µM), for inactives: at the highest dose activity change, negative = growth inhibition, hits mostly inhibitors; hit rate 15% among 420,000; AID 686978, 2013; also: potency is read from the fitted curve at half-maximal effect; nearly all actives have a fitted effect of over 55% in size
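A cellular qHTS used chicken DT40 cells lacking endogenous Tdp1 but carrying stably transfected human TDP1. Compounds were applied without camptothecin, and cell growth kinetics were judged by ATP-dependent luminescence after ≥48 hr.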
HT1080-NT tox = kills 2HG-producing HT-1080-NT fibrosarcoma cells; HT-1080-NT fibrosarcoma viability, CellTiter-Glo ATP luminescence, 48 h; Potency, µM (doses to about 46.1 µM), for inactives: top-dose activity, negative = less viability, hits mostly cytotoxic; hit rate 1.6% among 360,000; AID 686970;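 also: NT is the 2HG producing partner of a matched IDH1 knockdown line; potency is read from the fitted curve at half-maximal effect; 0% = DMSO-treated cells and -100% = media-only wells without cells; nearly all actives have a fitted effect of over 55% in size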
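Viability of the 2HG-overproducing fibrosarcoma line after 48 hours of compound exposure at 37 degrees C was determined by luminescence with CellTiter-Glo, and concentration-effect curves were then fitted and categorized.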
12-LOX inh = inhibitors of human 12S-lipoxygenase ALOX12; P18054; hit rate 1.1% among 580,000; AID 1671190; Potency, µM (highest dose often 108 µM), without a hit: at the top dose activity change, negative = inhibition, usual class: inhibitors; purified 12hLO, xylenol orange hydroperoxide absorbance; also: potency is read from the fitted curve at half-maximal effect
Target sequence (P18054 whole entry, looked up): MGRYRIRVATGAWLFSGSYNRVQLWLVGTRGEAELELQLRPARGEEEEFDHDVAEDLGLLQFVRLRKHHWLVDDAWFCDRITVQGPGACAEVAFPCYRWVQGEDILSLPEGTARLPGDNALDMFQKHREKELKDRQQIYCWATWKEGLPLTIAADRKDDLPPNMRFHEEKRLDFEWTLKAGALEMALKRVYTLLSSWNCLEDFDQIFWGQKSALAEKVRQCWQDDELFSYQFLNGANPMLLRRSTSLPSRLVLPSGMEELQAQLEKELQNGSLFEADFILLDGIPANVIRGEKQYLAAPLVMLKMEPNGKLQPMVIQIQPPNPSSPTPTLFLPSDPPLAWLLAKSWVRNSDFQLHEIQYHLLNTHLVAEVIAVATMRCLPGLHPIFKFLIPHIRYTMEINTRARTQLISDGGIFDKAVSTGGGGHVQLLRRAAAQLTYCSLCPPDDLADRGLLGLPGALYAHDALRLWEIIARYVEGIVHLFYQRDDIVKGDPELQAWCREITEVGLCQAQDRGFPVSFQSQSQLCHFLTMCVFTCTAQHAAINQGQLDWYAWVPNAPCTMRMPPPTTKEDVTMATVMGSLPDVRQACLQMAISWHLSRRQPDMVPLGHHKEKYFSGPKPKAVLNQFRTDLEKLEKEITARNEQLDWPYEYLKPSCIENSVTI
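Hydroperoxide product was detected by ferrous iron/xylenol orange as the 573 to 405 nm absorbance ratio. Arachidonic acid at 40 uM (final) was turned over for 30 min at room temperature by 150 nM human 12hLO, pH 7.0 Hepes buffer, after 15 min compound preincubation.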
* marks the source's active call; other numbers are inactive results; ? = inconclusive; . = not tested or not shown; [ ] = remark or other dose. This is one part of a sample in which hits are shown more often than they occur. Unless noted, calls follow the shape of the dose curve; as a rule, active = well fitted curve in the direction sought with a large enough effect; inconclusive = small, poorly fitted or top-dose-only effect, or another doubt; inactive = no such curve, though single readings can be large; an effect the other way counts as inactive or inconclusive. Unless noted, % is scaled to controls: 0 for no effect and ±100 for the full control effect.

SMILES	DT40 TDP1 CPT	IL-1B inflam inh	HT1080 IDH1KD tx	DT40 TDP1 no CPT	HT1080-NT tox	12-LOX inh
CC(C)Nc1cc(N2CCN(C3CCCCC3)CC2)c2noc3c2c1C(=O)c1ccccc1-3	?	.	.	?	.	8%
COc1ccc(N(C(=O)c2snc(C(N)=O)c2N)C(C(=O)NCc2ccccc2)c2ccc(O)cc2)cc1OC (stereo unspecified)	-2%	28	-3%	?	-3%	-1%
O=C(c1[nH]c(C(F)(F)F)nc1-c1ccccc1)N1CCN(c2ccc(C(F)(F)F)cn2)CC1	-25%	24	-12%	?	-8%	3%
CCn1ncc(Br)c1C(=O)Nc1ccn(C23CC4CC(CC(C4)C2)C3)n1	21µM*	39	-20%	13µM*	-16%	-10%
COC(=O)c1sccc1NC(=O)CN(C)NS(=O)(=O)c1ccc(Cl)cc1	?	-10	-24%	18µM*	?	?
CCOc1ccc2oc(=O)cc(CN3CCOCC3)c2c1	15%	3	-7%	-2%	-1%	0%
CCCn1c(=N)n(CC(O)COc2ccc(C)cc2)c2ccccc21 (stereo unspecified)	4.6µM*	.	16µM*	5.2µM*	16µM*	-21%
COc1ccc(NC(=O)/C=C/c2ccc(S(=O)(=O)N3CCOCC3)cc2)cc1	-2%	-9	1%	0%	9%	-50%
CCOC(=O)c1cc(-c2ccc(OC)cc2F)nc2c1c(C)nn2CCC#N	?	-50*	-1%	?	8%	16%
CCc1sc(C(=O)OCc2ccccc2C#N)cc1C	.	.	.	.	.	14%
Cc1cccc(-n2c(N)c(C(=O)NCCN3CCOCC3)c3nc4ccccc4nc32)c1	?	-64*	?	18µM*	?	0%
CC(C(=O)Nc1cccc2ncccc12)N1CCCCC1 (stereo unspecified)	.	.	.	.	.	18%
Cc1ccc(C(=O)CC2(O)C(=O)N(Cc3ccccc3F)c3ccccc32)cc1 (stereo unspecified)	?	.	.	?	.	-14%
N#Cc1ccc(-c2csc(NC(=O)c3ccc(S(=O)(=O)N4CCCCCC4)cc3)n2)cc1	.	.	.	.	.	-9%
NS(=O)(=O)c1ccc(CCNC(=O)c2ccc(C#CC3(O)CCCCC3)cc2)cc1	21µM*	-8	?	2.6µM*	?	-3%
CCN(CC(=O)Nc1ccccc1C(F)(F)F)C(=O)c1ccccc1Cc1ccccc1	?	-26	-11%	21µM*	-6%	0%
Cc1c(Cl)cccc1NS(=O)(=O)c1ccccc1	-28%	-10	?	-5%	-6%	-2%
N#CCSc1ccc(-c2nc3ccccc3[nH]2)cn1	?	?	?	23µM*	-27%	-1%
Cn1ncc2c(NCc3cccc(Cl)c3)ncnc21	15µM*	.	.	?	.	-61%
Cc1ccc(CNC(=O)[C@H](Cc2ccccc2)NC(=O)c2cccs2)n1C	.	.	.	.	.	3%
CCn1ccc(C(=O)N2CCCC(c3ccccc3)(c3ccccc3)C2)cc1=O	.	.	.	.	.	5%
CCOC(=O)c1ccc(N2C(=O)c3n[nH]c(-c4ccco4)c3C2c2ccc([N+](=O)[O-])cc2)cc1 (stereo unspecified)	23µM*	?	?	12µM*	-28%	-29%
CN(C)c1ccc(/C=N/NC(=O)C2CC2c2ccccc2)cc1 (stereo unspecified)	-27%	-30	-23%	-26%	7%	19%
CCc1cc2c(CSc3nnnn3-c3ccccc3)cc(=O)oc2cc1O	.	.	.	.	.	-12%
CCn1nc(C(=O)N2CC(C(N)=O)Oc3ccccc32)c2ccccc2c1=O (stereo unspecified)	.	.	.	.	.	-1%
SMILES	DT40 TDP1 CPT	IL-1B inflam inh	HT1080 IDH1KD tx	DT40 TDP1 no CPT	HT1080-NT tox	12-LOX inh
Cc1cccc(Nc2nc(N)nc(N)c2N=O)c1	26µM*	-57*	-16%	21µM*	0%	-21%
O=C(CSc1ccc2c(c1)OCCCO2)Nc1ccccc1Cc1ccccc1	.	.	.	.	.	-28%
Cc1cccc(C)c1NC(=O)CN1CCN(C/C=C/c2ccccc2)CC1	?	4	1%	?	5%	3%
Cc1cccc(OCCCSc2nc3ccc(C)cc3[nH]2)c1	?	-72*	7%	?	6%	0%
O=C(NCc1ccccc1Cl)c1cc2cccc3c2n1CCS3	23µM*	.	.	?	.	-26%
COc1cc(O)cc(O)c1C(=O)/C=C/c1ccccc1	15µM*	-106*	-13%	15µM*	-16%	?
Cc1nn(C)c(Nc2ccc(Br)cc2)c1Br	15µM*	-55*	?	18µM*	-30%	1%
O=S(=O)(Nc1nc2ccccc2nc1NCc1ccc(F)cc1)c1ccc(F)cc1	.	.	.	.	.	2%
CC(C)(C)n1nnnc1C(c1cccs1)N(Cc1ccccc1)Cc1cccnc1 (stereo unspecified)	21µM*	-4	7%	26µM*	8%	5%

Source: PubChem BioAssay (National Center for Advancing Translational Sciences (NCATS))
